# Only some compounds are listed: those with a hit (about 10% of all), similar ones and a draw of the others.
# HPGD block = inhibitors of human 15-hydroxyprostaglandin dehydrogenase (HPGD); purified HPGD, NADH fluorescence kinetic, PGE2 substrate; Potency, µM, usual class: inhibitors; hit rate 4.3% among 150,000; AID 894
#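 NADH formation kinetics: reaction with 30 uM PGE2 and 1 mM NAD+ (final), 20 nM enzyme, Tris-HCl pH 8 with Tween 20, after 15 min compound preincubation at room temperature. Fluorescence change, last versus first of five reads.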
# KinaseGlo FLuc = Kinase-Glo luciferase inhibition (counter-screen); AID 1379; Q27757; hit rate 0.28% among 200,000; Kinase-Glo luciferase, ATP luminescence, 8 min; Potency, µM (series often up to 38.3 µM), usual class: inhibitors; active = well fitted inhibition curve with a large enough effect; inconclusive = small, poorly fitted or top-dose-only effect; note: nearly all actives have a fitted effect of over 60% in size
#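 Light output from Kinase-Glo luciferase with luciferin and 10 uM ATP in 50 mM imidazole pH 7.2, KCl, MgCl2, Tween 20, BSA; compound pin-delivered, 8-min ambient incubation, then luminescence read.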
# PNC assembly inh = inhibitors of perinucleolar compartment assembly | hit rate 3.1% among 140,000 | AID 2417 | activity change (PNC), negative = inhibition, % at 10 µM | PC3M PTB-GFP, PNC prevalence imaging, 16 h; active compounds read low;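 active = readout at or below -70, meaning at least 70% loss of cells showing the perinucleolar compartment, a nuclear body marking cancer cells; inconclusive = readout between -30 and a set limit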
#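 PC3M cells stably expressing PTB-GFP, 750–1000 cells/well, treated 16 h at 37 °C with compound (23 nl of library stock), in duplicate. After paraformaldehyde fixation and Hoechst stain, imaged at 20x; PNC prevalence scored by image analysis.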
# LMNA splice mod = modulators of lamin A splicing | HeLa LMNA splicing GFP/RFP minigene ratio, 48 h | Potency, µM (titrated, usually from 46.1 µM), usual class: inhibitors | hit rate 0.01% among 200,000; active = well fitted inhibition curve with a large enough effect in the signal ratio, with a control signal flat, not every such curve was filed as active; inconclusive = small, poorly fitted or top-dose-only effect, or effect the other way, or a change in a side signal; the % refers to the signal ratio
#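 S3 HeLa stable clones carrying a lamin A-EGFP splicing minigene plus DsRed2 were seeded at 600 cells/well in Opti-MEM with 2% FBS, pin-dosed and incubated 48 h at 37°C. Acumen cytometry (488 nm) gave the GFP/RFP total-intensity ratio.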
# ALDH1A1 block = blocks purified human ALDH1A1 activity; AID 1030; Purified ALDH1A1, NADH fluorescence, propionaldehyde substrate; hit rate 7.3% among 220,000; P00352; Potency, µM (highest dose often 75.3 µM), most hits filed as inhibitors
# Target sequence (P00352 whole entry, looked up): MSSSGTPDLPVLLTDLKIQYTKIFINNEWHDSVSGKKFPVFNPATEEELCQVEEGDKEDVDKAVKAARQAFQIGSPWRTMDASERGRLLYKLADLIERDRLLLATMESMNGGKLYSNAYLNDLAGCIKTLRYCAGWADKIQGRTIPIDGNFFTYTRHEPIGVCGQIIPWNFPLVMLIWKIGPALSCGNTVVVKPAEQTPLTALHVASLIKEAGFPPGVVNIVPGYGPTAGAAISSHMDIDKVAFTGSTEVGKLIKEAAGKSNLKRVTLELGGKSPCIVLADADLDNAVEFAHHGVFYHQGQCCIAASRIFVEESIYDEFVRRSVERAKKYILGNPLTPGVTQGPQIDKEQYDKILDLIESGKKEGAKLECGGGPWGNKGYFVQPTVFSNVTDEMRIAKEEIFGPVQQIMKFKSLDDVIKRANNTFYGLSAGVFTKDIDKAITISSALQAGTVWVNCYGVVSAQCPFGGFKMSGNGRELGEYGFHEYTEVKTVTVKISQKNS
# A number is an active result; - = inactive; ? = inconclusive; . = no result given; [ ] = another dose, or the depositor's remark. Unless noted, calls come from the whole dose curve; as a rule, active = well fitted inhibition curve with a large enough effect (not every such curve was filed as active); inconclusive = small, poorly fitted or top-dose-only effect, or another doubt; inactive = no such curve, though single readings can be large or run the other way.
SMILES,HPGD block,KinaseGlo FLuc,PNC assembly inh,LMNA splice mod,ALDH1A1 block
O=C(Nc1cc(F)ccc1F)c1cc2nc(-c3ccco3)cc(C(F)(F)Cl)n2n1,.,.,.,-,.
Cc1cc(C(F)(F)F)nc(SCC(=O)Nc2ccccc2)n1,-,-,-,-,-
Cc1ccc(C)c(NC(=O)C(CC(C)C)N2Cc3ccccc3C2=O)c1 (stereo not drawn),.,.,.,-,.
Cc1nnc(SCCn2c(Br)nc3c2c(=O)[nH]c(=O)n3C)s1,-,-,-,-,7.9µM
Cn1nc(C(F)(F)F)c(C(=O)Nc2ccc(C(F)(F)F)cc2)c1Cl,-,-,-,-,-
CC1(C)CC(=O)C2=C(C1)OC(N)=C(C#N)C21C(=O)N(Cc2ccccc2Cl)c2ccccc21 (stereo not drawn),-,-,-,-,2.8µM
Cc1ccc(OC(=O)c2snnc2C)cc1C,.,.,.,-,.
O=C(NCc1ccccc1)c1ccc(Br)o1,12.6µM,-,-,-,-
COC(=O)[C@@H]1C[C@H]1[C@@H](NC(=O)c1cc(C)nn1C)c1ccccc1,-,-,.,.,?
CNC(=O)c1sc(-c2ccccc2)nc1C,?,-,-83,-,?
CCSCCOC(=O)C1=C(C)NC(=O)NC1c1ccc2c(c1)OCO2 (stereo not drawn),-,-,-,-,14µM
C=CC#CC[N+]1(CC#Cc2ccccc2)CCOCC1,25.1µM,-,-,-,?
CC(C)(C)NC(=O)c1cnn(-c2ccccc2)c1C1CCN(C(=O)OC(C)(C)C)CC1,.,.,.,-,.
O=C(CN1CCN(c2ccccc2F)CC1)Nc1ccccc1F,-,-,-,?,20µM
COc1ccc(Cl)cc1NS(=O)(=O)c1ccc(S(=O)(=O)N2CCCC2)cc1,-,-,-,?,28µM
Cc1ccc(N=CC2=C(O)CC(C)(C)CC2=O)nc1,-,-,-,-,?
CCOC(=O)c1c(C)[nH]c(C)c1S(=O)(=O)N1CCCC(C(=O)N2CCN(c3cccc(C)c3C)CC2)C1 (stereo not drawn),.,.,.,-,.
O=C(c1cccc(F)c1)N1CCC[C@@]2(CCN(c3ccccc3)C2)C1,7.94µM,-,.,.,1.12µM
O=[N+]([O-])c1cccc(/C=N/n2c(COc3ccccc3)n[nH]c2=S)c1,4µM,-,-,-[0.0737 µM],?
Cc1cc(C)cc(C(=O)n2nc(C)c(S(=O)(=O)N3CCCCCC3)c2C)c1,.,.,.,-,.
CC(CS(=O)(=O)c1cccc2cccnc12)N1CCCCC1 (stereo not drawn),.,.,-,-,20µM
CC[C@@H](c1ccccc1)n1c(=O)n2n(c1=O)[C@H]1[C@H](O)[C@H]3O[C@@H]3/C(=N/OC/C=C(\C)CCC=C(C)C)[C@@H]1CC2,.,.,.,.,-[13.5 µM]
CC(C)CN1CC2(CCN(C(=O)c3csnn3)CC2)C1,-,-,.,.,-
Cc1csc(SCC(=O)NCCc2ccc(Cl)cc2Cl)n1,28.2µM,-,-,-,-
Cc1ccc(-c2ccccc2)n1-c1ccc(C(=O)O)cc1,-,-,-,-,25.1µM
SMILES,HPGD block,KinaseGlo FLuc,PNC assembly inh,LMNA splice mod,ALDH1A1 block
CC(C)=C1C2C=CC1C1C(=O)N(c3ccc4c(c3)OCO4)C(=O)C21 (stereo not drawn),-,-,-,-,3.5µM
COC(=O)[C@@H]1C[C@@]2(O)[C@@H](O)[C@@H](O)[C@@H](O)C[C@H]2N1Cc1ccc(N2CCOCC2)cc1,-,-,.,.,-
COC(=O)Cc1ccc(O)c(N)c1,.,-,.,-,28µM
C[C@@H]1C[C@@H]([C@@H](C)CC2CC(=O)NC(=O)C2)C(=O)[C@@H](C)C1,-,-,.,.,-
CN(Cc1ccco1)c1nc(-c2ccccc2C(F)(F)F)nc2ccccc12,.,.,.,-,-
Cc1noc(NS(=O)(=O)c2ccc(N/C=C\C(=O)c3cccc4ccccc34)cc2)c1C,.,-,.,.,4µM
CN(C)c1ccc(C(=O)N2CC(=O)N(CCc3ccccc3)C(=O)C2)cc1,?,-,-,-,6.3µM
COc1cccc(CNC(=O)Cn2c(=O)nc(-c3ccccc3F)c3cc(Cl)ccc32)c1,.,.,.,-,.
O=C1C(=C(O)c2ccccc2)C(=O)c2ccccc21,-,-,-,?,4µM
COc1cc(OC)c(NC(=O)CN(C)S(=O)(=O)c2ccc3c(c2)CCCC(=O)N3)cc1Cl,.,.,.,-,.
Cc1ccc(CN(C)C(=O)c2ccccc2Oc2ccccc2)o1,22.4µM,-,?,-,10µM
Cc1ccc(-c2nc3ccccc3[nH]2)cc1NC(=O)c1ccc2c(c1)OCO2,-,-,?,-,-
COC(=O)NC(/C(C(=O)OC)=C(\C)NCc1ccccc1)c1ccccc1 (stereo not drawn),.,.,.,.,-[13.5 µM]
CCCCn1cc(S(=O)(=O)c2ccc(C)cc2)c(=O)c2cc(F)c(N3CCCCC3)cc21,.,.,.,-,.
CCN(CC)c1ccc2c(c1)C(=O)N(C)C2=O,18µM,-,-,-,?
CCOc1ccc(NC(=S)NN(C)C(=S)Nc2ccc(OCC)cc2)cc1,-,-,-,?,28.2µM
